In PMC4336329 (PLoS ONE, 2015):
Out of some 310,000 compounds screened, about 14,000 (4.5%) showed an effect of 50% or more. Effects have a minus sign here. The full list was thinned out, with strong results kept by preference.

Biological target: human ether-à-go-go-related gene (hERG) potassium channel (human, UniProt Q12809)
Assay: primary screen, population patch clamp on CHO cells stably expressing hERG; higher = less effect of the substance
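Also: peak tail current of the secondary pulse compared with the same well before compound.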

human ether-à-go-go-related gene (hERG) potassium channel, sequence (Q12809 whole entry, looked up): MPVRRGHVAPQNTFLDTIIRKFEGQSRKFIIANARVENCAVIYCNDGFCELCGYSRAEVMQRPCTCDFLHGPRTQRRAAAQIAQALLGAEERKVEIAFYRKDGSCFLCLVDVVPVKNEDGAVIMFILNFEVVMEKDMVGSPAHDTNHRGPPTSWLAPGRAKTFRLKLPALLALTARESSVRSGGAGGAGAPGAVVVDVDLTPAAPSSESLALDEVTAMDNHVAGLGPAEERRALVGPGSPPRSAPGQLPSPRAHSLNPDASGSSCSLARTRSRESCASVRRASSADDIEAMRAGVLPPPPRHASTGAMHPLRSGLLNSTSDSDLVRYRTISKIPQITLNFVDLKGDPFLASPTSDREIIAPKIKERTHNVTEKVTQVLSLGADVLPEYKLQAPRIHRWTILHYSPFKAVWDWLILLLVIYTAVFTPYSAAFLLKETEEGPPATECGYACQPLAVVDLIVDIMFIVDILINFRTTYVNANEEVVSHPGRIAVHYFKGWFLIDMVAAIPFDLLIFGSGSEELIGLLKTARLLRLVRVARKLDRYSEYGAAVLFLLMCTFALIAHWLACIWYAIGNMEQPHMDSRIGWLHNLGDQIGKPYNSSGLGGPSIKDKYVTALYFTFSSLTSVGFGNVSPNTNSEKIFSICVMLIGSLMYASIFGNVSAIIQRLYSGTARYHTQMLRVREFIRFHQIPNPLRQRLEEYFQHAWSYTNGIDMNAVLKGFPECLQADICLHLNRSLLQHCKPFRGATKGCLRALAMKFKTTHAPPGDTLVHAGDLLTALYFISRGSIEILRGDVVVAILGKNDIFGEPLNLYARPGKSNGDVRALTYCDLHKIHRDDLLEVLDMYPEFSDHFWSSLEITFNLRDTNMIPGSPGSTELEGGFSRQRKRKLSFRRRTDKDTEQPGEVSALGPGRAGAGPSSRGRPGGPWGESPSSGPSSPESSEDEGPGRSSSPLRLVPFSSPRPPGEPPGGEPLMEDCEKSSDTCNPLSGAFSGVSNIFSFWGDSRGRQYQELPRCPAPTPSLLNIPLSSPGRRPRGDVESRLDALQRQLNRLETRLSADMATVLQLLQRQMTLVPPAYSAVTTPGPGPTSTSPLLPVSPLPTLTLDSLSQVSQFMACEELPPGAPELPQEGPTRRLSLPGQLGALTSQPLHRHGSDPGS

SMILES | hERG current change (%, negative = inhibition) at 10uM
c1ccc(-n2cccc2)c(N2CCCCC2)c1 | 3.76%
O=C(Nc1ccccc1)N1CCN(CCc2ccccc2)CC1 | -14.5%
COC(=O)c1cc(S(=O)(=O)NCc2ccccc2Cl)c[nH]1 | 17.1%
CCC1(C)N=C(c2ccc3c(c2)OCO3)CC(c2ccccc2O)N1 (stereo not shown) | 2.42%
CN1CCN(C(=S)NCCc2ccccc2)CC1.O=C(O)C(=O)O | -14.5%
O=S(=O)(Nc1ccncc1)c1cc(Cl)c(Cl)cc1Cl | 0.0869%
CCN(CC)C(=O)Oc1ccc(Br)cc1C(=O)Nc1ccc(F)c(Cl)c1 | 2.76%
CCOC(CCn1c(SCc2ccc([N+](=O)[O-])cc2)nc2ccccc2c1=O)OCC | -39%
COc1ccc(CCNC(=O)c2cnccn2)cc1 | 10.8%
O=C(Nc1ccc2nc(-c3ccccn3)c(-c3ccccn3)nc2c1)N1CCOCC1 | 5.82%
CCOC(=O)c1ccc(Nc2cc(C)nc(C)c2C(=O)OCC)cc1.Cl | -62.6%
O=C(COc1ccc(Br)cc1)Nc1ccccc1C(=O)NC1CC1 | -6.57%
O=C(O)CCC(=O)NNC(=O)c1cccc(Br)c1 | -0.791%
Cc1c(C(=O)N/N=C/c2ccc(N3CCOCC3)cc2)nc2ccccn12 | -1.87%
Cc1ccc(C)c(NC(=O)Cc2nc(CCl)cs2)c1 | -14.1%
CCN(CC)CCCN(Cc1cc2cc(OC)ccc2[nH]c1=O)C(=O)Nc1ccccc1 | -55.3%
COc1ccc2cc(-c3cc(C(=O)OCC(=O)NC4CCS(=O)(=O)C4)c4ccccc4n3)ccc2c1 (stereo not shown) | 16.1%
COc1ccc(OCCOC(=O)c2cc(S(=O)(=O)N3CCOCC3)c(Cl)cc2Cl)cc1 | -17.7%
CCC(C)NC(=O)[C@H]1N2C(=O)c3ccccc3C2SC1(C)C (stereo partly shown) | 12.8%
C/C=C/c1ccc(OCC(=O)Nc2cc(S(=O)(=O)N3CCOCC3)ccc2N2CCCC2)c(OC)c1 | 3.81%
COc1ccc(C(CNC(=O)c2cc3c(s2)CCC(C)C3)N2CCOCC2)cc1 (stereo not shown) | -54%
Cc1cccc(NC(=O)c2ccc(S(=O)(=O)N3CCOCC3)cc2)n1 | 19.5%
COc1ccc(N/C(C)=C2/C(=O)C(=O)N(CCO)C2c2ccc([N+](=O)[O-])cc2)cc1 (stereo not shown) | -67.3%

SMILES | hERG current change (%, negative = inhibition) at 10uM
COCCNC(=O)CN1N=C(c2ccc(C)cc2)CCC1=O | -47.9%
CC(C)c1cc(CN2CCN(Cc3ccc(F)c(F)c3)C(CCO)C2)[nH]n1 (stereo not shown) | -52.4%
CN(C)P(=O)(NC(=O)c1cccn1C)N(C)C | 47.3%
CCC(=O)Nc1ccccc1C(=O)OCC(=O)c1ccccc1 | -28.1%
Cc1cc(N2CCN(Cc3nc(-c4ccc(Cl)cc4)oc3C)CC2)cc(C)n1 | -68.8%
CCOC(=O)c1ccccc1NC1c2ccccc2C(=O)N1C1CCN(C(=O)OCC)CC1 (stereo not shown) | -56.4%
COc1ccc(NC(=O)NCCN2CCCCC2)cc1 | -10.1%
O=C(C1CCN(Cc2ccccc2)CC1)N1CCN(C/C=C/c2ccccc2)CC1.O=C(O)C(=O)O | -33.3%
O=C(c1ccccc1)N1CCC2(CC1)NCCc1[nH]cnc12 | 26.6%
Cc1occc1-c1nnc(SCC(=O)N2CCN(c3ccccc3F)CC2)n1C | 4.99%
Cc1nnc2c(NC(C)C)nc3ccccc3n12 | -26.8%
CCOc1ncccc1C(=O)NCCCSc1ccccc1 | -35.9%
CCCCOc1ccc(C(=O)N/C(=C/C=C/c2ccccc2)C(=O)O)cc1 | 19.8%
CC(Sc1ccc(Cl)cc1)C(=O)Nc1ccc(S(=O)(=O)N2CCOCC2)cc1 (stereo not shown) | -22.7%
O=C(NCc1ccon1)c1ccc(OC2CCN(CCc3ccccc3)CC2)cc1 | -66.6%
O=C(c1cccnc1)N1CCN(S(=O)(=O)c2ccc(S(=O)(=O)N3CCCC3)cc2)CC1 | 9.65%
O=C(c1ccc(-n2cccn2)cc1)N1CCN(c2ncccc2C(F)(F)F)CC1 | -60.4%
O=C(c1cc(-c2ccccc2Cl)on1)N1CCN(C(=O)c2ccco2)CC1 | -44.2%
O=S(=O)(/C=C/c1ccccc1)N1CCOCC1 | 7.65%
CCc1cc(=O)[nH]c(SCCC(F)=C(F)F)n1 | 27.7%
CN(CC(=O)Nc1ccc(F)c(F)c1)S(=O)(=O)c1cccc2nsnc12 | -26.1%
Cc1ccc(NC(=O)c2ccco2)cc1NC(=O)CSc1nnc(-c2cccs2)n1C | -38%
COc1cc(C(c2c(C)[nH][nH]c2=O)c2c(C)[nH][nH]c2=O)ccc1OC(=O)c1cccc([N+](=O)[O-])c1 | 10.4%
